Shown are actives, neighbours in structure and some others; about 1.5% of the full set was active somewhere.
GCN5L2 inh – qHTS Assay for Inhibitors of GCN5L2. 390,000 compounds, 0.21% hits. GCN5L2 HAT assay, ThioGlo1 CoA-SH fluorescence. Potency, µM (top dose mostly 58.9 µM), most hits filed as inhibitors
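GCN5L2 (20nM final) in 50mM HEPES, 0.1mM EDTA pH 7.5, 0.01% Tween-20 was preincubated 15 min at room temperature with compound, then given ThioGlo1 (50uM), H3(1-25) peptide (75uM) and acetyl-CoA (70uM); CoA-thiol fluorescence (Ex340/Em540) was read at 0 and 20 min.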
PI5P4Ka inh – qHTS for Inhibitors of phosphatidylinositol 5-phosphate 4-kinase (PI5P4K) | Phosphatidylinositol 5-phosphate 4-kinase type-2 alpha (Homo sapiens), P48426 | PI5P4Kalpha enzyme, ADP-Glo luminescence, 60 min; hits give low values | max response, % | 330,000 compounds, 1.2% hits | AID 652105, 2013; active = max response of -50% or lower; inconclusive = between -30% and -50%; inactive = -30% or higher; also: value at the top dose of about 77 µM
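ADP-Glo luminescence end-point read after a 60 min room-temperature kinase reaction of PI5P4Kalpha plus substrate, initiated with ATP at 5 microM final. Buffer: 0.038 M HEPES pH 7.4, EGTA, 0.1% CHAPS, 5% DMSO.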
FEN1 inhibitor – qHTS Assay for the Inhibitors of Human Flap endonuclease 1 (FEN1); P39748; 390,000 compounds, 0.35% hits; Potency, µM (titrated, usually from 114 µM), usual class: inhibitors; Recombinant FEN1 flap cleavage, fluorescence, 15 min; also: nearly all actives have a fitted effect of over 65% in size
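Nuclease activity of 10 nM FEN1 was measured after 15 min of room-temperature exposure to titrated compounds, by adding 50 nM flap substrate and reading plates at 0 and 15 min.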
RECQ1 inh – qHTS Assay for Inhibitors of RecQ-Like Dna Helicase 1 (RECQ1); ATP-dependent DNA helicase Q1 (Homo sapiens), P46063; RECQ1 DNA unwinding, red fluorescence kinetic read; Potency, µM (top dose mostly 57.3 µM), hits mostly inhibitors; 240,000 compounds, 0.54% hits; also: nearly all actives have a fitted effect of over 30% in size
Target sequence (P46063 whole entry, looked up): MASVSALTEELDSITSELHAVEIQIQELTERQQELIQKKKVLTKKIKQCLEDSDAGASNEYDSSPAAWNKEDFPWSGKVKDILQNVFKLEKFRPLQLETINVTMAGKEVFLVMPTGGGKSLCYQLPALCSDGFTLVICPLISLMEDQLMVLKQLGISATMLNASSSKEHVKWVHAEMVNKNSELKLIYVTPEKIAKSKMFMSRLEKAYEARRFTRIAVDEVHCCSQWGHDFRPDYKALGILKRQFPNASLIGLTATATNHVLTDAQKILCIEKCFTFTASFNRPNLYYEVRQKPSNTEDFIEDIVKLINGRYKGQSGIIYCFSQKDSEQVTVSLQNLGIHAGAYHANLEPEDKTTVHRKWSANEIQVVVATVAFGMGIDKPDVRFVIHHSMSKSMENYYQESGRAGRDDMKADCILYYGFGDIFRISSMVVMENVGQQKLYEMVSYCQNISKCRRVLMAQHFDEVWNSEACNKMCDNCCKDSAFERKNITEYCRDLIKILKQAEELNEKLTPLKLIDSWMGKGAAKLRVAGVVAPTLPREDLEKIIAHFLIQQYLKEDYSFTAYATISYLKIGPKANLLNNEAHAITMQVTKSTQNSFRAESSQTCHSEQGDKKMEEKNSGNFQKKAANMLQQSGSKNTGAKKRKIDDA
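50 nM RECQ1T1 preincubated 15 min with compound in Tris pH 8.0 buffer with MgCl2, DTT, Tween-20 and 2.5 ug/ml poly(dI-dC); started with 200 nM TAMRA/BHQ-2 forked duplex and 2 mM ATP. Unwinding read as fluorescence (525/598 nm), two reads 2 h apart.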
BLM helicase inh – qHTS Assay for Inhibitors of Bloom's syndrome helicase (BLM) | recombinant BLM DNA unwinding, fluorescence dequenching | Potency, µM (highest dose often 56.1 µM), most hits filed as inhibitors | 350,000 compounds, 0.2% hits | AID 2528, 2010; also: nearly all actives have a fitted effect of over 35% in size
APE1 inh – qHTS Assay for Inhibitors of the Human Apurinic/apyrimidinic Endonuclease 1 (APE1); recombinant APE1, TAMRA/BHQ-2 abasic DNA cleavage fluorescence; Potency, µM (doses to about 65.8 µM), actives largely listed as inhibitors; 350,000 compounds, 0.35% hits; AID 2517, 2012; also: nearly all actives have a fitted effect of over 55% in size
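Readout is kinetic fluorescence (ex 525, em 598 nm) from cleavage of 50 nM TAMRA/BHQ-2 THF abasic duplex by 0.75 nM APE1, compound added 15 min beforehand at RT.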
Hits are given with their value; – = inactive; ? = inconclusive; · = no result shown. Unless noted, calls follow the shape of the dose curve; as a rule, active = well fitted curve in the direction sought with a large enough effect; inconclusive = small, poorly fitted or top-dose-only effect, or another doubt; inactive = no such curve, though single readings can be large; an effect the other way counts as inactive or inconclusive.

SMILES | GCN5L2 inh | PI5P4Ka inh | FEN1 inhibitor | RECQ1 inh | BLM helicase inh | APE1 inh
CCOC(=O)c1c(-c2cc(OC)c(OC)c(OC)c2)csc1NC(=O)c1ccccc1 | · | – | · | · | · | ·
O=c1cc(-c2ccccc2)oc2cc(O)cc(O)c12 | – | – | – | – | – | –
CCS(=O)(=O)C1=NSC2=NC(=O)/C(=C\c3ccc(OC(=O)c4ccco4)c(OC)c3)C(=N)N21 | – | -66 | – | · | – | –
C=C(C)C(=O)Nc1cccc(C2=NOC3(C2)C[C@@H](C(N)=O)N(C(=O)c2cc([N+](=O)[O-])cc([N+](=O)[O-])c2)C3)c1 (stereo partly drawn) | – | – | – | – | – | –
CCSc1nnc(NC(=O)C2Cc3ccccc3CN2C(=O)c2ccco2)s1 (stereo not drawn) | – | -51.6 | – | – | – | –
CN(C)c1ccc(N=Nc2ccc(S(=O)(=O)O)cc2)cc1 | · | · | – | · | · | ·
CCCCCCCCCCCCCCCC[n+]1ccc(/C=C/c2c[nH]c3ccccc23)c2ccccc21 | · | · | 50.1µM | · | · | ·
Cc1csc[n+]1CC(=O)c1ccc(I)cc1 | · | · | – | · | · | ·
CCc1nnc(NC(=O)c2ccccc2NC(=O)C2CCN(C(=O)c3ccco3)CC2)s1 | · | · | – | · | · | ·
COc1ccc(CCC(=O)O)cc1 | · | · | – | · | · | ·
O=c1c(Cl)c(O)c2cccc3c4ccccc4n1c23 | – | -56.8 | ? | – | – | –
CCCCCCCCCCCC[n+]1ccc(/C=C/c2c[nH]c3ccccc23)c2ccccc21 | · | · | – | · | · | ·
O=C(COc1ccccc1/C=C\c1nc(O)c([N+](=O)[O-])c(=O)[nH]1)Nc1ccccc1 | – | -55 | – | – | – | –
N[C@@H](C(=O)O)c1ccc(C(=O)O)c(O)c1 | – | · | · | – | – | ?
O=C(O)c1ccc(NC(=S)NC(=O)c2cccc(COc3ccccc3)c2)cc1 | – | -55 | – | – | – | –
N#C/C(=C\c1coc2ccc(O)cc2c1=O)C(=O)Nc1nc2ccccc2s1 | ? | -100.8 | ? | ? | – | ?
CC(=O)Nc1ccc(Sc2ccccc2C(=O)O)cn1 | – | -56 | – | · | – | –
CCc1ccc(Nc2nnc(SCC(=O)NC(=O)CN3CCCC3=O)s2)cc1 | – | ? | – | · | · | 13.4µM
NCC(=O)N[C@@H](CCCN=C(N)N)C(=O)NCC(=O)N[C@@H](CCC(=O)O)C(=O)N[C@@H](CO)C(=O)O | – | · | · | – | – | –
O=c1cc(-c2ccccc2)oc2c1ccc1ccccc12 | · | · | · | – | – | –
Cc1c(CCC(=O)O)c(=O)oc2cc(O)ccc12 | 28µM | – | – | – | – | –
COc1cccc(CNC(=O)CSc2c3c(nc4ccc(Cl)cc24)CCCC3)c1OC | – | · | – | · | – | ·
CC(Cc1ccc(O)c(O)c1)(NN)C(=O)O (stereo not drawn) | · | · | · | – | – | –
CCn1nc(-c2ccccc2C)nc2c(=O)n(C)c(=O)nc1-2 | · | · | – | · | · | ·
O=[N+]([O-])c1ccc(N2CCCCC2)nc1N1CCCCC1 | – | – | – | – | – | –
SMILES | GCN5L2 inh | PI5P4Ka inh | FEN1 inhibitor | RECQ1 inh | BLM helicase inh | APE1 inh
COC(=O)C1=C(C)N(CCCC(=O)O)C(=O)NC1c1cccc2ccccc12 (stereo not drawn) | · | -71 | – | · | · | ·
Cc1ccc(NC(=O)c2cc(-c3ccco3)nc3ccccc23)cc1S(=O)(=O)N1CCOCC1 | ? | – | – | ? | – | ?
O=S(=O)(c1cc(O)ccc1O)c1cccc2c(S(=O)(=O)c3cc(O)ccc3O)cccc12 | ? | -90.8 | 35.5µM | · | · | 2.12µM
CC(C)(C)NC(=O)C(C1CC1)n1c(=O)c(-c2ccco2)nc2ccccc21 (stereo not drawn) | · | -62.5 | · | · | · | ·
COc1c(O)c(=O)n2c3ccccc3c3ccnc1c32 | – | – | 11.2µM | · | · | –
CCOc1ccc(C(=O)CSc2nnc3ccccn23)cc1 | – | – | – | – | – | –
CN(C)c1cc2c3ccccc3ccc2c2ccccc12 | · | · | – | · | · | ·
